For six compounds, composite z-score and z-score results are on record in PubChem BioAssay.

A short description of assay [1]: small molecules captured by biotinylated probe aFSTL3 – biochemical, small-molecule microarray, fluorescence 635/667, stem cell growth factor project, primary screen (AID 1064).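 Note: measures binding of the biotinylated anti-FSTL3 antibody to printed compounds.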 To be noted: higher = more signal.
Assay [2] can be described thus: binders from COS7 lysate, DM2A8 probe, primary screen, torsin A project, cell lysate, small-molecule microarray, fluorescence 635/667 (AID 1065). The settings on record: higher = more signal, COS7 lysate expressing mutant human TOR1A.
Assay [3] in a line: small molecules captured by biotinylated probe aFGF2 – biochemical, small-molecule microarray, fluorescence 635/667, stem cell growth factor project, primary screen (AID 1067).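 Note: measures binding of biotinylated aFGF2 protein to printed compounds on slides; z-score merges feature fluorescence and signal-to-noise across triplicate slides.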 To be noted: higher = more signal.
The nature of assay [4]: small molecules captured by biotinylated probe aFGF10 – biochemical, small-molecule microarray, fluorescence 635/667, stem cell growth factor project, primary screen (AID 1071).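 Note: score merges 667 nm spot intensity and signal to noise from triplicate slides.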 The settings on record: higher = more signal.
Assay [5] addresses Neurogenic locus notch homolog protein 2 (Homo sapiens) (UniProt Q04721). The assay is described as follows: small molecules binding Notch2 protein – biochemical, small-molecule microarray, 635 nm fluorescence, stem cell growth factors, primary screen (AID 1073). The settings on record: higher = more signal.
The target of assay [6] is Pro-neuregulin-1, membrane-bound isoform (Homo sapiens) (UniProt Q02297). The assay can be described thus: small molecules binding neuregulin-1 protein – biochemical, small-molecule microarray, fluorescence 635/667, psychiatric disease protein project, primary screen (AID 1075).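 Note: score combines 667 nm spot fluorescence with signal to noise.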 To be noted: NRG1 binding, 635 nm fluorescence, higher = more signal.
Assay [7] relates to Neuregulin-1 EGF-like domain. The assay is described as follows: small molecules binding NRG1 EGF domain – biochemical, small-molecule microarray, 635 nm fluorescence, primary screen (AID 1081).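 Note: binding of the protein to compounds printed on small-molecule microarray slides.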 To be noted: higher = more signal.
The nature of assay [8]: FRG1 expression reporter modulators in myotubes – cell-based, C2C12 myotubes, firefly/Renilla luciferase, luminescence, FRG1 inhibition for FSHD, primary screen (AID 1084). To be noted: FRG1 promoter luciferase, higher = more signal, called active from +8 up or from −8 down.
Assay [9] in a line: small molecules captured by biotinylated probe aFST – biochemical, small-molecule microarray, fluorescence 635/667, stem cell growth factor project, primary screen (AID 1086).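 Note: score merges 667 nm fluorescence with signal-to-noise of each printed compound spot.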 To be noted: higher = more signal.
A short description of assay [10]: binders of probe aHhip on microarray, primary screen, stem cell growth factor project, biochemical, small-molecule microarray, fluorescence 635/667 (AID 1087).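 Note: score merges spot fluorescence at 667nm with spot signal to noise ratio.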 The settings on record: higher = more signal.
The test system of assay [11] is PRMT1 (protein arginine N-methyltransferase 1). The assay can be described thus: small molecules binding arginine methyltransferase PRMT1 – biochemical, small-molecule microarray, 635 nm fluorescence, primary screen (AID 1088).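 Note: binding of Prmt1 protein to compounds spotted on small-molecule microarray slides.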 To be noted: higher = more signal.
Assay [12] can be described thus: growth effects on S. cerevisiae YJM789 – YJM789 clinical isolate, OD600, 24 h, basal, primary screen (AID 1089).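 Note: growth of clinical yeast isolate S. cerevisiae YJM 789 seeded 1000 cells per well; test concentration not given here.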 To be noted: higher = more signal, called active from +8 up or from −8 down.
Assay [13] is described as follows: S. pombe growth modifiers, basal conditions – strain 972, OD600, 24 h, no modulator, primary screen (AID 1090).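 Note: basal condition with compound alone and no growth modifier present; test concentration not given here.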 To be noted: S. pombe 972 growth, higher = more signal, called active from +8 up or from −8 down.
A short description of assay [14]: budding yeast growth modifiers under rapamycin – strain BY4716, OD600, 96 h, primary screen (AID 1091). Note: test concentration not given here. The settings on record: S. cerevisiae BY4716 + rapamycin, higher = more signal, called active from +8 up or from −8 down.
For assay [15], the target named is Torsin-1A-interacting protein 2 (Homo sapiens) (UniProt Q8NFQ8). The assay is described as follows: small molecules binding lysate-expressed LULL1 – cell lysate, human LULL1 lysate, 635/667 nm fluorescence, primary screen (AID 1092).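 Note: probe is lysate of COS7 cells overexpressing human LULL1; score merges per-feature 667 nm fluorescence with signal-to-noise.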 The settings on record: small-molecule microarray, hLULL1 lysate binding, 635 nm fluorescence; higher = more signal.
Assay [16] in a line: optical density change of DRC41 E. coli – strain DRC41, OD650, 24 h, E. coli filamentation project, primary screen (AID 1093).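 Note: MC1000 strain lacking acrAB efflux and sulA so SOS filamentation is blocked; test concentration not given here.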 The settings on record: E. coli DRC41 growth, higher = more signal, called active from +8 up or from −8 down.
Assay [17] in a line: probe aLefty2 binding to arrayed compounds – biochemical, biotinylated probe, 635/667 nm fluorescence, primary screen (AID 1094).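 Note: score merges spot fluorescence near 667 nm with spot signal-to-noise ratio.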 To be noted: small-molecule microarray, higher = more signal.
Assay [18] deals with Noggin (protein binding on small-molecule microarray). The assay is described as follows: small molecules binding Noggin protein – biochemical, 635/667 nm fluorescence, primary screen (AID 1095).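 Note: score merges 667 nm feature fluorescence with signal to noise over triplicate slides.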 To be noted: 635 nm fluorescence, higher = more signal.
In assay [19] the target is Neurogenic locus notch homolog protein 3 (Homo sapiens) (UniProt Q9UM47). The assay can be described thus: small molecules binding NOTCH3 protein – biochemical, 635/667 nm fluorescence, primary screen (AID 1096). The settings on record: small-molecule microarray, 635 nm fluorescence, higher = more signal.
A short description of assay [20]: probe aEGFR binding to arrayed compounds – biochemical, biotinylated probe, 635/667 nm fluorescence, primary screen (AID 1097).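 Note: probe is a biotinylated anti-EGFR antibody binding compounds printed on slides; score combines fluorescence near 667 nm and signal to noise of each spot.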 The settings on record: small-molecule microarray, higher = more signal.

The source made the active and inactive calls.

Neurogenic locus notch homolog protein 2 (Homo sapiens), sequence (Q04721 whole entry, looked up, canonical isoform): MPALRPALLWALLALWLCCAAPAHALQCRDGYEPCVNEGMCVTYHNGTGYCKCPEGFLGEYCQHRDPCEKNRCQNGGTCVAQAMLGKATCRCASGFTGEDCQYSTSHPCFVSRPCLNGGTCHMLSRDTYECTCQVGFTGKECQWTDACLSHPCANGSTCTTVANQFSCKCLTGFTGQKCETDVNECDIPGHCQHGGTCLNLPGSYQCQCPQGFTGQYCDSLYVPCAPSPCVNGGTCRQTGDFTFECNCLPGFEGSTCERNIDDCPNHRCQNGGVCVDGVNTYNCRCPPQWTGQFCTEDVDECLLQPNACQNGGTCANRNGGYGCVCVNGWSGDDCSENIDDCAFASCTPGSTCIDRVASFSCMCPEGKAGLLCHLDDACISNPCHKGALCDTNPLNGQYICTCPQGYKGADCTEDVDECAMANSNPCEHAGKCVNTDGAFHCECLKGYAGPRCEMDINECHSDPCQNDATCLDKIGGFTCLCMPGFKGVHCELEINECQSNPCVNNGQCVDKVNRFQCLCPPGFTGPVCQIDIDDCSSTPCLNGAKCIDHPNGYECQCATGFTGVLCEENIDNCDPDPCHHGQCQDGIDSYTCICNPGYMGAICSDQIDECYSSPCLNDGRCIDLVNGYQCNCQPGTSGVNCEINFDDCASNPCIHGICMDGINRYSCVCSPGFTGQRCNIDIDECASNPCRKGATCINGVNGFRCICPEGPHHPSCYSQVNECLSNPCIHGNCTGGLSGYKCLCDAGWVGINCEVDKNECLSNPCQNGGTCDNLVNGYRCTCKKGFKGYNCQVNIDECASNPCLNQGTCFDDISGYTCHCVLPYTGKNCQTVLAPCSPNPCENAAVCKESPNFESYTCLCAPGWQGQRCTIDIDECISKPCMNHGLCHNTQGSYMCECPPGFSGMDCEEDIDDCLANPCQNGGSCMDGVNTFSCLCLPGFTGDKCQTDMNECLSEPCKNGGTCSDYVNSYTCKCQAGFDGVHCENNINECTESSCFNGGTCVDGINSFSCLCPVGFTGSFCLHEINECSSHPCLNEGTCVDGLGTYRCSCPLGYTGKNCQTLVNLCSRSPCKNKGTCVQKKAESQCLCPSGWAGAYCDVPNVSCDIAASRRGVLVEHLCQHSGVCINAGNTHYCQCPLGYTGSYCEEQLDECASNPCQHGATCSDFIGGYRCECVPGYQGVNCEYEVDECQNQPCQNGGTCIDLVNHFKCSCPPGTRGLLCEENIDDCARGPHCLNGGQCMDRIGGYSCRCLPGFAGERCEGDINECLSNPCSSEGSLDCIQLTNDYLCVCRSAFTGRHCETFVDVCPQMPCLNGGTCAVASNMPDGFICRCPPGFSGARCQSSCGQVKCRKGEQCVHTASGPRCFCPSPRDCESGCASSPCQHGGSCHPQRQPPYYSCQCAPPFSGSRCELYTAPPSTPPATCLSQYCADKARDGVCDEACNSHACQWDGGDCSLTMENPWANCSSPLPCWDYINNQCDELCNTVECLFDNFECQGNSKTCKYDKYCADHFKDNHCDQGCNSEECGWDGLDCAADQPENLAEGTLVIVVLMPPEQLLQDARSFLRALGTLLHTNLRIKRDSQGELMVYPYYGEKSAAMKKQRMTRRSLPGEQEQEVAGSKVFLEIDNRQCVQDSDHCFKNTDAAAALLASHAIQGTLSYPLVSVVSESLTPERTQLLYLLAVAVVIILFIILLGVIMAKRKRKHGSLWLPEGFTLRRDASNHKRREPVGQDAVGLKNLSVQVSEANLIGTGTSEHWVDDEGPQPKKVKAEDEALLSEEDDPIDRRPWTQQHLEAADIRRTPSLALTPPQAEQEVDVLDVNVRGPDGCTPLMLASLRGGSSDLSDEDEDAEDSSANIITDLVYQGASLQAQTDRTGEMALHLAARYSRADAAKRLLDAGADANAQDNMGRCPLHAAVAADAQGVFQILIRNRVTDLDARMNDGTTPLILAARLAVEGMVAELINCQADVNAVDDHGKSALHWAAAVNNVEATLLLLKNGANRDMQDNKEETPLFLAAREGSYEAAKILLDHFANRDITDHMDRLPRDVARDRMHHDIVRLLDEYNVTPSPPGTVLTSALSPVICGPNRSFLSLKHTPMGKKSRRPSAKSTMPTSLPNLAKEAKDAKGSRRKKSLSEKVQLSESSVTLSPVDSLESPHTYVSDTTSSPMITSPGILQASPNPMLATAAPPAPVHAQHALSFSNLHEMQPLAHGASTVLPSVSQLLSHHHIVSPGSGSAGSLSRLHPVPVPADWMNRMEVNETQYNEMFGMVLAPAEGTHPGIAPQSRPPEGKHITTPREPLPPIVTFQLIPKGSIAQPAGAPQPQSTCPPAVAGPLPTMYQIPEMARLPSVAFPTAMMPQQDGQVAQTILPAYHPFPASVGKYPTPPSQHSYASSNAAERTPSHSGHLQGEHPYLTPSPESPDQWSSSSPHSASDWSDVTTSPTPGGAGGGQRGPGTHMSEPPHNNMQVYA
Pro-neuregulin-1, membrane-bound isoform (Homo sapiens), sequence (Q02297 whole entry, looked up, the tested form may be a part, canonical isoform): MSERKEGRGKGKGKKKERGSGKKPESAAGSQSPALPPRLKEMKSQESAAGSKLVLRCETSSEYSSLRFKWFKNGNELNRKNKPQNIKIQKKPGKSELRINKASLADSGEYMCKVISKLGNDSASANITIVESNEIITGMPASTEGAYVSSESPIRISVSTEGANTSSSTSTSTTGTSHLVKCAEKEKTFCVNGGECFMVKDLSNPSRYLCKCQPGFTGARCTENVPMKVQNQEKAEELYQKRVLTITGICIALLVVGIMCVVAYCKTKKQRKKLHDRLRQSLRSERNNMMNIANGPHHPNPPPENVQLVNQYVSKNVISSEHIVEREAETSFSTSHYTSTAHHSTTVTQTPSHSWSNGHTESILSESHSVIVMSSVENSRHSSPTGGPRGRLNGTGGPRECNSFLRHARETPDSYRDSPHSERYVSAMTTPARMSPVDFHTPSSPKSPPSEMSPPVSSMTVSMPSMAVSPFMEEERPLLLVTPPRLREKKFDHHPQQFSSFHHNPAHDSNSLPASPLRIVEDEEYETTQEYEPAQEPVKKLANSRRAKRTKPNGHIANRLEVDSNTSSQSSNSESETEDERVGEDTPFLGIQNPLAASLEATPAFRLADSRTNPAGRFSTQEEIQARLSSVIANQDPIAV
Torsin-1A-interacting protein 2 (Homo sapiens), sequence (Q8NFQ8 whole entry, looked up): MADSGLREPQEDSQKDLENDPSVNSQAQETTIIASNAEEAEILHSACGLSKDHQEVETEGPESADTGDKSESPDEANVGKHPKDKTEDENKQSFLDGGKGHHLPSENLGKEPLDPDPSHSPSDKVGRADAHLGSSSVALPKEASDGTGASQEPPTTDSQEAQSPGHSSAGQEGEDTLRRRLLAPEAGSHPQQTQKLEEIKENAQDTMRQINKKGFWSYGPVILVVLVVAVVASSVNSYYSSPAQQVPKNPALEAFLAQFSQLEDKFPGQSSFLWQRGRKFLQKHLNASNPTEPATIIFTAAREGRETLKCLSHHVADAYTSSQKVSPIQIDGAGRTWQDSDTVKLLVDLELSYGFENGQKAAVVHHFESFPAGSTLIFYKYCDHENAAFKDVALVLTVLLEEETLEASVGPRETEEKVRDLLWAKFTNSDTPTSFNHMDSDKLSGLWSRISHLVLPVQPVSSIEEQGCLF

As for `C=C(CCCC)C(=O)CC[C@@H](OC(=O)c1ccccc1-c1ccccc1C(=O)O)c1cccc(OCCO)c1`, the composite z-score in [1] was -0.208; in [2] it was 0.996; in assay [3] it was -0.129; in [4], 0.166; in assay [5], -0.404; in assay [6] it was 0.143. In addition, the composite z-score in [7] is 0.742; in assay [9], -0.499; in assay [10], -0.249; in assay [11], 1.53; in assay [15], 0.13; in [17], -0.31. Besides, the composite z-score is 1.06 in assay [18], 0.675 in assay [19] and -0.287 in assay [20]. Moreover, the z-score is 0.238 (inactive) in [8]; 0.299 (inactive) in [12]; -0.694 (inactive) in assay [13]; -0.541 (inactive) in assay [14]; 0.169 (inactive) in assay [16].

On to `COc1ccc(NC(=O)O[C@H]2[C@H](OC(=O)Nc3ccc4c(c3)OCO4)[C@@H](OC(=O)Nc3ccc4c(c3)OCO4)[C@@H](OC)O[C@@H]2CO)cc1`, for which the composite z-score in [1] was 0.157; in [2], -0.0536; in assay [3], 0.0397; in assay [4], 0.639; in assay [5], 0.922; in assay [6], 1.57. Moreover, the composite z-score is 1.2 in [7]; 0.4 in assay [9]; -0.0296 in [10]; 1.56 in assay [11]; 3.66 in assay [15]; -0.0396 in [17]. The results for the composite z-score in [18], in assay [19] and in assay [20] were 0.89, 1.08 and -0.0953, respectively. The z-score is 6.75 (inactive) in assay [8]; 1.5 (inactive) in assay [12]; 1.61 (inactive) in assay [13]; -0.31 (inactive) in [14]; 1.93 (inactive) in assay [16].

Turning to `C=C(CCCC)C(=O)CC[C@@H](OC(=O)c1cccnc1)c1ccccc1OCCO`, the composite z-score in assay [1] is 0.0165; in assay [2] it was 0.77; in [3] it was -0.0878; in assay [4], 0.0032; in assay [5] it was -0.872; in assay [6], -0.413. Besides, the composite z-score in assay [7] was -0.0199; in [9], -0.604; in [10] it was -0.0994; in assay [11] it was 1.31; in assay [15] it was 0.178; in assay [17] it was 0.0166. In addition, the values for the composite z-score in [18], in assay [19] and in [20] were 0.836, 0.144 and -0.0565, respectively. Besides, the z-score in [8] is -0.449 (inactive); in [12], -0.765 (inactive); in assay [13], -1.37 (inactive); in assay [14] it was -0.24 (inactive); in [16], 0.22 (inactive).

Turning to `CC(=O)n1cc(C(O)C2C=CC3C(=O)N(c4ccccc4)C(=O)C3N2Nc2ccccc2)c2ccccc21` (stereo not given), the composite z-score in assay [1] worked out at 1.87; in assay [2] it was 0.489; in [3], 0.447; in assay [4], 0.893; in [5], 1.52; in assay [6] it was 0.837. Besides, the composite z-score was 1.11 in [7]; 1.1 in [9]; -0.0702 in assay [10]; 0.174 in assay [11]; 2.73 in [15]; 0.203 in [17]. The composite z-score is -0.272 in assay [18], 0.816 in assay [19] and 0.672 in assay [20]. The z-score in assay [8] was 0.621 (inactive); in assay [12], 0.514 (inactive); in assay [13], 0.965 (inactive); in assay [14], 0.102 (inactive); in assay [16] it was -1.18 (inactive).

On to `COCCOC(=O)N1C(=O)[C@@]2(c3ccccc31)[C@H](C(=O)N1CCN(c3ncccn3)CC1)[C@H]1C(=O)O[C@H](c3ccccc3)[C@H](c3ccccc3)N1[C@@H]2c1ccc(OCCO)cc1`, for which the composite z-score in assay [1] stood at 0.213; in assay [2] it was 0.295; in assay [3] it was 0.0043; in assay [4], 1.13; in assay [5], 1.29; in assay [6], 1.2. For the same compound, the composite z-score was determined as 1.28 in assay [7]; 0.593 in [9]; 0.388 in assay [10]; 1.56 in assay [11]; 2.56 in assay [15]; 0.309 in assay [17]. In addition, the values for the composite z-score in assay [18], in [19] and in assay [20] were 0.57, 0.817 and 0.325, respectively. Also, the z-score in assay [8] is 0.795 (inactive); in assay [12] it was 2.53 (inactive); in assay [13], 1.1 (inactive); in assay [14] it was 5.84 (inactive); in assay [16], 1.75 (inactive).

For `Cc1ccc(S[C@]2(C(=O)NCCN3CCOCC3)CC(=O)N(Cc3ccccc3C(F)(F)F)[C@@H]2c2ccc(CO)cc2I)cc1`, the composite z-score is 0.273 in [1]; -0.245 in assay [2]; -0.0876 in assay [3]; -0.36 in assay [4]; -0.103 in assay [5]; 2.09 in assay [6]. Further, the composite z-score is 1.23 in assay [7]; -0.295 in assay [9]; -0.236 in [10]; 0.783 in assay [11]; 1.2 in assay [15]; -0.145 in assay [17]. Moreover, the composite z-score is -0.586 in assay [18], -0.689 in assay [19] and -0.233 in [20]. In addition, the z-score is -0.883 (inactive) in assay [8]; -1.57 (inactive) in assay [12]; -4.24 (inactive) in assay [13]; 0.176 (inactive) in [14]; -0.28 (inactive) in assay [16].
